From PubChem BioAssay (NCI) come the findings set out here.

Common to all, as to assay: NCI-60 one-dose screen, 48 h (100 = growth as untreated, 0 = no growth, -100 = all killed)
Test [1] has as its system NCI-H23 lung. Particulars: 10 µM unless noted.
The subject of test [2] is NCI-H226 lung. Particulars: 10 µM unless noted.
Test [3] concerns NCI-H322M lung. Particulars: 10 µM unless noted.
In test [4] the test system is HOP-62 NSCLC. Particulars: 10 µM unless noted.
For test [5], the system named is NCI-H460 lung. Particulars: 10 µM unless noted.
Test [6] concerns HOP-92 NSCLC. Particulars: 10 µM unless noted.
Test [7] relates to NCI-H522 lung. Particulars: 10 µM unless noted.
The subject of test [8] is 786-0 renal. Particulars: 10 µM unless noted.
The test system of test [9] is COLO 205 colon. Particulars: 10 µM unless noted.
Test [10] relates to DU-145 prostate. Particulars: 10 µM unless noted.
In test [11] the test system is K-562 leukemia. Particulars: 10 µM unless noted.
The subject of test [12] is MALME-3M melanoma. Particulars: 10 µM unless noted.
Test [13] concerns MDA-MB-231 breast. Particulars: 10 µM unless noted.
Test [14] has as its system RXF 393 renal. Particulars: 10 µM unless noted.
The subject of test [15] is SF-268 CNS. Particulars: 10 µM unless noted.
Test [16] has as its system SF-295 CNS. Particulars: 10 µM unless noted.
The test system of test [17] is SF-539 CNS. Particulars: 10 µM unless noted.
For test [18], the system named is UACC-257 melanoma. Particulars: 10 µM.
For test [19], the system named is M14 melanoma. Particulars: 10 µM unless noted.

Structures are written as SMILES. This is part of a sample that, as a whole, favours compounds with a hit. Of some 83,000 tested, about 20% had one in any assay.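 Single-concentration screen, 48 h exposure, 96-well plates. Endpoint: percent growth. Below 10 = active.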 Unmarked numbers belong to inactive results. The source made the active and inactive calls.

For the compound `COc1ccc(/C=N\NC(=O)c2ccc3nc(-c4ccc(Br)cc4)[nH]c3c2)cc1`, the growth is 24.5% in test [1]; 64.3% in [2]; 66.2% in [3]; 4.06% (active) in test [4]; -47.7% (active) in test [5]; -2.97% (active) in test [6]. Further, the growth is 74.6% in test [7]; 12.8% in test [8]; 18.4% in [9]; 16.5% in test [10]; 11.6% in test [11]; -9.02% (active) in test [12]. Further, the growth is 48.6% in [13]; -17.7% (active) in [14]; 8.61% (active) in test [15]; 11% in test [16]; 16.4% in [17]; 38.7% in [18]. Besides, the growth in test [19] was 24.7%.
As to `Cc1ccc(/C=C/c2nn3c(-c4ccco4)nnc3s2)cc1`, the growth is 104% in test [1]; 100% in [2]; 94% in [3]; 114% in [4]; 99.9% in [5]; 107% in [6]. Further, the growth in test [7] is 94.4%; in test [8], 88.4%; in [9] it was 102%; in [10], 99.7%; in test [12], 106%; in test [13], 110%. The growth was 95.5% in [14]; 104% in test [15]; 95.7% in test [16]; 94.7% in test [17]; 112% in [18]; 94.8% in test [19].
As to `COc1ccc(C2C(C#N)=C(N)Oc3c2sc2ccc(C)cc32)cc1` (configuration not stated), the growth in [1] is 43.7%; in [2], 34.9%; in test [3], 71.8%; in test [4], 30.1%; in [5], 15.2%; in [6], 72.1%. Also, the growth in test [7] was -34.3% (active); in [8], 42%; in test [9], 36.8%; in test [10], 36.3%; in test [11], 18.2%; in [12], 50%. Also, the growth in test [13] was 42.2%; in test [14], -7.62% (active); in test [15] it was 44.7%; in test [16], 9.1% (active); in [17] it was 21%; in test [18], 57.1%. In addition, the growth in [19] was 20.9%.
Take `Cc1cc(O)c2c(c1)C(=O)C(c1c(C)cc3c(c1O)C(=O)C=CC3=O)=CC2=O`: the growth is 89.9% in [1]; 97.7% in test [2]; 110% in test [3]; 98.6% in test [4]; 109% in test [5]; 108% in test [6]. In addition, the growth in test [7] was -36.9% (active); in [8], 37.4%; in test [9] it was -19.3% (active); in [10] it was 72.8%; in [11], 15.4%; in test [12], -15.2% (active). Also, the growth is 62.8% in test [13]; 20.2% in [14]; 96.8% in [15]; 107% in [16]; 108% in test [17].
With `Cc1cc(C(=O)Nc2ccc(SC#N)cc2)c(C)o1`, the growth in test [1] is 89.5%; in [2], 77.7%; in test [3] it was 96.2%; in test [4] it was 63.9%; in test [5], 82.4%; in test [6], 110%. The growth in test [7] is 49.8%; in [8], 88.2%; in [9] it was 106%; in [10] it was 104%; in test [11], 93.3%; in test [12], 107%. Further, the growth in [13] was 92.4%; in test [14] it was 66.5%; in [15] it was 66.6%; in [16] it was 92.4%; in [17] it was 98.8%; in [18] it was 111%. For the same compound, the growth in test [19] is 101%.
For the compound `Fc1ccc(-c2cc3nc(C(Cl)Cl)nc(-c4cccs4)n3n2)cc1`, the growth in test [1] is 35.2%; in [2] it was 95%; in test [3] it was -9.31% (active); in test [4] it was 5.82% (active); in test [5] it was -32.8% (active); in [6], -6.12% (active). Besides, the growth is 78.9% in test [7]; 58.2% in test [8]; -23.1% (active) in test [9]; -21.8% (active) in test [10]; 44.5% in [11]; 62.5% in test [12]. For the same compound, the growth in [13] was -15.2% (active); in [14], -44.1% (active); in test [15], 13.3%; in [16], -7.41% (active); in [17], -2.29% (active); in test [18], 46.2%.
Consider `CC(=O)Nc1cccc(-n2cnc3cc(-c4ccc(O)cc4)ccc32)c1`, for which the growth in [1] is 47.8%; in test [2], 37.9%; in test [3], 56.6%; in test [4], 38.4%; in test [5] it was 15.9%; in test [6], 49.5%. Besides, the growth in test [7] was -29.8% (active); in test [8], 45.6%; in test [9], 66.3%; in test [10], 27.9%; in test [11] it was 8.67% (active); in [12], 73.7%. For the same compound, the growth in test [13] was 61.1%; in test [14] it was -6.91% (active); in test [15] it was 46.2%; in test [16], 17.1%; in [17] it was -5.03% (active); in [18] it was 79.6%. The growth in test [19] was 53.2%.
Turning to `COc1ccc(N2C(=O)c3cc(OC)c(OC)cc3NC2SCc2ccccc2)cc1` (configuration not stated), the growth was 107% in test [1]; 102% in test [2]; 104% in [3]; 107% in test [4]; 122% in [5]; 112% in test [6]. The growth in test [7] was 95.2%; in [8] it was 117%; in test [9], 109%; in test [10], 110%; in test [11] it was 88.6%; in test [12], 95.2%. Further, the growth in test [13] was 91.5%; in test [14], 144%; in test [15], 110%; in test [16], 103%; in test [17], 94.3%; in test [18], 105%.
